TRb-SRC2 inh: disrupts binding of human TR beta to SRC2. Potency, µM (highest dose often 106 µM), for inactives: at the top dose activity change, negative = inhibition, hits mostly inhibitors. TRbeta-SRC2 peptide binding, fluorescence polarization; receptor liganded with 1 µM T3. P10828. 280,000 compounds, 0.065% hits;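 also: plate controls were bound peptide for no effect and peptide without receptor for full effect; nearly all actives have a fitted effect of over 50% in size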
Target sequence (P10828 whole entry, looked up): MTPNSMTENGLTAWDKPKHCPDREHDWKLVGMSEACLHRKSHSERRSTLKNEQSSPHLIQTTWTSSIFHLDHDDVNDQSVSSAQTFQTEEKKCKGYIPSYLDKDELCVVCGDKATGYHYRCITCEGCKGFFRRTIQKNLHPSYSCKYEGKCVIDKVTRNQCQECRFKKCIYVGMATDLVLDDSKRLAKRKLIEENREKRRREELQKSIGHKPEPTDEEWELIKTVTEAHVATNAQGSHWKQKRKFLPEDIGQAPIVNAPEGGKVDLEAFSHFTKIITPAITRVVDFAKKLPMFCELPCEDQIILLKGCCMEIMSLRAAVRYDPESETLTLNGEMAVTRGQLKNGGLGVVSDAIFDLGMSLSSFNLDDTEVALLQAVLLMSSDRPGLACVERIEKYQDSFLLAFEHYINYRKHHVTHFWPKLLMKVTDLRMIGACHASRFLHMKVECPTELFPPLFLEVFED
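Assay buffer: 20 mM Tris-HCl, 100 mM NaCl, 10% glycerol, 1 mM EDTA, 0.01% NP-40, 1 mM DTT, 1 uM T3, 5% DMSO; TRb LBD 0.6 uM, Texas Red SRC2 20 nM; FP after 5 hr.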
RECQ1 inh-1: blocks DNA unwinding by human RECQ1 | Potency, µM (doses to about 57.3 µM), for inactives: at the highest dose activity, negative = inhibition, hits mostly inhibitors | RECQ1 DNA unwinding, red fluorescence kinetic read | AID 2549 | P46063 | 240,000 compounds, 0.54% hits;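 also: plate controls were vehicle for no effect and no enzyme for full effect; nearly all actives have a fitted effect of over 30% in size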
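50 nM RECQ1T1 preincubated 15 min with compound in Tris pH 8.0 buffer with MgCl2, DTT, Tween-20 and 2.5 ug/ml poly(dI-dC); started with 200 nM TAMRA/BHQ-2 forked duplex and 2 mM ATP. Unwinding read as fluorescence (525/598 nm), two reads 2 h apart.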
BLM helicase inh: inhibitors of human Bloom syndrome helicase BLM | recombinant BLM DNA unwinding, fluorescence dequenching | 350,000 compounds, 0.2% hits | Potency, µM (top dose mostly 56.1 µM), inactives show top-dose activity change, negative = inhibition, most hits filed as inhibitors;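 also: plate controls were vehicle for no effect and no enzyme for full effect; nearly all actives have a fitted effect of over 35% in size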
TR SRC2 fluor cs: alters Texas Red total fluorescence, flagging assay interference | 280,000 compounds, 0.29% hits | Potency, µM (series often up to 106 µM), for the others: top-dose fluorescence change, negative = quenching | TRb/SRC2 Texas Red total fluorescence interference; active = well fitted curve in either direction with a large enough effect; inconclusive = small, poorly fitted or top-dose-only effect
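Human TRb ligand-binding domain at 0.6 uM with 20 nM Texas Red SRC2 peptide in Tris buffer containing 1 uM T3 and 5% DMSO, incubated with compound 5 h at ambient temperature. Total fluorescence (555/632 nm) calculated as parallel + 2 × perpendicular.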
RECQ1 inh conf: confirmation of human RECQ1 helicase inhibitors | 610 compounds, 28% hits | shares compounds with RECQ1 inh-1 | AID 2708 | RECQ1 helicase DNA unwinding, fluorescence | Potency, µM (doses to about 229 µM), for inactives: top-dose activity change, negative = inhibition, usual class: inhibitors; also: nearly all actives have a fitted effect of over 45% in size
RECQ1 ADP FP: counter-screen for RECQ1 inhibitors: ADP displacement | ADP fluorescence polarization displacement counterscreen | AID 2711 | 530 compounds, 27% hits | Potency, µM (doses to about 228 µM), without a hit: at the top dose activity change, negative = inhibition, usual class: inhibitors | shares compounds with RECQ1 inh-1; also: nearly all actives have a fitted effect of over 45% in size
RECQ1 inh-2: blocks human RECQ1 DNA unwinding; shares compounds with RECQ1 inh-1; recombinant RECQ1 DNA unwinding, red fluorescence; Potency, µM (highest dose often 119 µM), for inactives: at the top dose activity, negative = inhibition, actives largely listed as inhibitors; 1,100 compounds, 15% hits; also: nearly all actives have a fitted effect of over 50% in size
* marks the source's active call; other numbers are inactive results; i = inactive; ? = inconclusive; / = not tested or not shown; [ ] = remark or other dose. This is a sample that favours compounds with a hit; in the whole collection about 0.64% have one here. Unless noted, calls follow the shape of the dose curve; as a rule, active = well fitted curve in the direction sought with a large enough effect; inconclusive = small, poorly fitted or top-dose-only effect, or another doubt; inactive = no such curve, though single readings can be large; an effect the other way counts as inactive or inconclusive. Unless noted, % is scaled to controls: 0 for no effect and ±100 for the full control effect; potency is read from the fitted curve at half-maximal effect.

SMILES | TRb-SRC2 inh | RECQ1 inh-1 | BLM helicase inh | TR SRC2 fluor cs | RECQ1 inh-2 | others
CC(C)(C)c1ccc(-c2nnc(SCCC#N)n2C2CCCC2)cc1 | 1.6% | 14.1µM* | -8.3% | -1.3% | -16.0% | RECQ1 inh conf=-0.5%[114 µM];RECQ1 ADP FP=15.6%[91.9 µM]
COc1ccc(Nc2c3ccccc3nc3ccccc23)cc1 | / | / | -6.8% | / | /
O=C(O)c1ccccc1SC1CC(=O)N(c2cccc3ccccc23)C1=O (centres undefined) | -4.8% | -1.4% | -2.9% | -1.0% | /
COc1ccc(S(=O)(=O)N2CN(Cc3ccco3)c3nc4ccccc4nc32)cc1 | -21.8% | 35.5µM* | -13.4% | 18.8% | ?
COc1ccc(NS(=O)(=O)c2ccc(O)c(NC(=O)c3ccc(S(=O)(=O)N4CCCCCC4)cc3)c2)cc1 | 16.3% | 6.3% | -18.8% | -0.7% | / | RECQ1 inh conf=-13.5%;RECQ1 ADP FP=10.2%
c1ccc2oc(-c3[nH]ncc3CN3CCC(N4CCSCC4)CC3)cc2c1 | 1.9%[53 µM] | i | 7.0% | -1.1%[53 µM] | /
CCOc1ccc(N2C(=O)CC(Sc3ccccc3C(=O)O)C2=O)c([N+](=O)[O-])c1 (centres undefined) | -1.5% | i | -1.9% | -1.0% | / | RECQ1 inh conf=10.9%;RECQ1 ADP FP=2.1%
COc1ccc(/C=C2\SC(=S)N(C(Cc3ccccc3)C(=O)O)C2=O)cc1 (centres undefined) | 0.9% | i | -6.4% | -3.4% | /
N=C1/C(=C\c2coc3ccc(O)cc3c2=O)C(=O)N=C2SC=CN12 | 14.3% | 25.1µM* | -27.6% | -1.6% | 56.2µM*
Cc1cccc(NC(=O)CN2C(=O)N/C(=C\c3cccn3-c3cccc(C(=O)O)c3)C2=O)c1 | 1.5% | i | -4.9% | 0.4% | /
CC(C)C(=O)Nc1ccc2nc(SCC(=O)N3CCc4ccccc43)sc2c1 | 4.2% | / | -2.6% | ? | /
CCOC(=O)N1CCN(Cc2nc3cc(NC(=O)c4ccccc4OC)ccc3n2C(C)C)CC1 | -3.2% | / | -2.1% | 7.9% | /
COc1ccc(CN(C(=O)c2ccc(-c3ccccc3)[nH]2)C(C(=O)NCC2CCCO2)c2ccc(C)o2)cc1 (centres undefined) | -10.1% | 25.1µM* | -11.9% | 1.0% | -11.7%
Cc1ccc(-c2nc(CNC(=O)NC3CCCCC3)c(C)o2)cc1 | -3.3% | / | -0.7% | -0.1% | /
COc1ccccc1Oc1nc2c(c(=O)n(Cc3ccccc3F)c(=O)n2C)n1C | 2.4% | ? | ? | -6.1% | -15.6%
Cc1ccc(OCC(=O)NCC(=O)OCc2cc(=O)n3nc(CC(C)C)sc3n2)cc1 | -4.0% | / | 1.1% | 2.2% | /
O=C(c1cnccn1)N1CCC2(CCN(Cc3nccs3)CC2)CC1 | / | -3.6% | 0.4% | / | /
Cc1ccc(-c2nn(-c3cccc(F)c3)cc2CN(Cc2nccn2C)C(C)C)o1 | 0.3% | i | -3.5% | -0.9% | /
Cc1ccccc1NC(=O)c1cccc(S(=O)(=O)Nc2cccc(C(=O)O)c2)c1 | / | / | 6.9% | / | /
O=C(O)CSC1CC(=O)N(c2ccc(Cl)cc2)C1=O (centres undefined) | 3.4% | -3.0% | 0.3% | -0.4% | /
CCOc1ccc(OCC)c(NC(=O)C(NS(=O)(=O)c2ccc(Br)s2)c2ccccc2)c1 (centres undefined) | 3.4% | / | -3.0% | -1.5% | /
Cc1cc(C)cc(SCc2noc(C(=O)NCC3CCCO3)c2C(=O)O)c1 (centres undefined) | -11.0% | -8.2% | -2.2% | -5.3% | / | RECQ1 inh conf=10.1%;RECQ1 ADP FP=?
Clc1ccc(C2=NCCN2)cc1 | -0.3% | ? | 1.8% | -1.0% | 2.1%
O=C(N/N=C\c1cccs1)c1ccccc1-n1cccc1 | 6.4% | -15.0% | -4.2% | -1.1% | /
CCC(=O)c1ccc(NC(C)=O)cc1O | 1.4% | -7.1% | -2.7% | -1.8% | /

Screening data (PubChem BioAssay)
